In PubChem BioAssay (Tox21):
Several values for one entry are separate records, joined by “and”; a condition that tells them apart may be missing. Identical values can stand only once. Results filed as inconclusive are left out. Entries that show only a call come without a potency. The source holds several records for some structures; these can differ, active in one and inactive in another. Activity calls are given as the source filed them. Unless noted, the call rests on the fitted dose curve; in most records, active means well fitted curve in the direction sought with a large enough effect in the repeat runs; inconclusive means weak or mixed curves; inactive means no such curve, though single readings can be large; an effect the other way counts as inactive or inconclusive.

Tests used:
[1] = qHTS assay to identify small molecule agonists of the estrogen receptor alpha (ER-alpha) signaling pathway in the presence of an antagonist - cell viability counter screen (AID 1259386);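 further: cells exposed to compounds for 22 h at 37 °C before the viability read; nearly all actives have a fitted effect of over 30% in size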; further: potency means the concentration at half of the fitted maximal effect
Method in brief: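 VM7Luc4E2, stripped-serum pre-culture 5 d; 24hr plating; +ICI-182,780 10.0nM final; cpds 15 conc, 22hr, 37C/5% CO2; CellTiter-Fluor added at 21hr, fluorescence 1hr later.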

[2] = molecular target: Progesterone receptor (Homo sapiens) (UniProt P06401); experiment: qHTS assay to identify small molecule agonists of the progesterone receptor (PR) signaling pathway (AID 1346784; calls by dose curve; further: nearly all actives have a fitted effect of over 30% in size; further: potency means the concentration at half of the fitted maximal effect)
Progesterone receptor (Homo sapiens), sequence (P06401 whole entry, looked up): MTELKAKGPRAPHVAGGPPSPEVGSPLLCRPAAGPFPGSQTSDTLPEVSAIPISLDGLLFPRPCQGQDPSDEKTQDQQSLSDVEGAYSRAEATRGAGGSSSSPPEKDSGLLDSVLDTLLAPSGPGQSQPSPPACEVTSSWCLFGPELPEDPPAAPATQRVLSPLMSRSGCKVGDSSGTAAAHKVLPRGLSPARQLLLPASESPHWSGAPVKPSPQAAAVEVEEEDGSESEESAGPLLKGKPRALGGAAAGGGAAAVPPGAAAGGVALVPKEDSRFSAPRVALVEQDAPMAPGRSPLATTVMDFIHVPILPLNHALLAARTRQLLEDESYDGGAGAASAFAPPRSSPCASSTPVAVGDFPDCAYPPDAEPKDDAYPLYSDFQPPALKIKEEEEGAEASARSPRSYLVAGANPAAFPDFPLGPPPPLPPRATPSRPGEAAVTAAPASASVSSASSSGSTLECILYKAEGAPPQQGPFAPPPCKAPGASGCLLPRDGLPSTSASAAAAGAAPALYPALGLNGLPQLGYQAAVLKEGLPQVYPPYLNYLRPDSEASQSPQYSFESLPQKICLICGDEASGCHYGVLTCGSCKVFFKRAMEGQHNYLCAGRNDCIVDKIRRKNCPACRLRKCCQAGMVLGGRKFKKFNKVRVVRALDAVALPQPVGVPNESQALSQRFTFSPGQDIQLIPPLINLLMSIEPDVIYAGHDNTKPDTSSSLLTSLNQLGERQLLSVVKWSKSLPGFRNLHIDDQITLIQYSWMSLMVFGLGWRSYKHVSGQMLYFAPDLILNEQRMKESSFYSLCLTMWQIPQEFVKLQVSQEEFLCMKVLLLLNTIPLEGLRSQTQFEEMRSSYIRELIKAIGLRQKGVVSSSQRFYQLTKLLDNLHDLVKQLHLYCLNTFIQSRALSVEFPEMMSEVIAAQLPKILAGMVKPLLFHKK
Method in brief: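 Fluorescence from LiveBLAzer B/G FRET substrate cleavage (2 hr, RT) reported PR activation in PR-UAS-bla HEK 293T cells treated 16 hr at 37C/5% CO2 with compounds; medium contained 2% charcoal-stripped FBS.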

[3] = qHTS assay to identify small molecule antagonists of the progesterone receptor (PR) signaling pathway - cell viability counter screen (AID 1346798); further: nearly all actives have a fitted effect of over 50% in size; further: potency means the concentration at half of the fitted maximal effect
Method in brief: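 CellTiter-Glo luminescence; PR-UAS-bla HEK293T, 3,000 cells/well; compound + R5020, 16 hr, 37C/5% CO2; 30 min RT before read.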

[4] = qHTS assay to identify small molecule antagonists of the TGF-beta/Smad signaling pathway - cell viability counter screen (AID 1346824); further: nearly all actives have a fitted effect of over 50% in size; further: potency means the concentration at half of the fitted maximal effect
Method in brief: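 SBE-bla HEK 293T cells were plated overnight at 37 C, then given compounds in DMSO plus TGF-beta1 (added as 0.25 ng/mL solution) for 5 hr. After the bla read, CellTiter-Glo was added to the same wells and luminescence read after 30 min at room temperature.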

[5] = qHTS assay to identify small molecule agonists of the TGF-beta/Smad signaling pathway - cell viability counter screen (AID 1346829); further: nearly all actives have a fitted effect of over 45% in size; further: potency means the concentration at half of the fitted maximal effect
Method in brief: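 CellTiter-Glo luminescence readout; SBE-bla HEK 293T cells, overnight plating, compound 5 hr at 37 C/5% CO2, then bla substrate 2 hr RT, then CellTiter-Glo 30 min RT.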

[6] = qHTS assay to identify small molecule agonists of the TGF-beta/Smad signaling pathway (AID 1346859; active means well fitted activation curve with a large enough effect in the signal ratio in the repeat runs, not every such curve was filed as active; the % refers to the signal ratio; further: series mostly up to about 77 µM)
Method in brief: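 After overnight seeding, SBE-bla HEK 293T cells are dosed with compounds in DMSO and kept 5 hr at 37 C, 5% CO2. LiveBLAzer-type FRET substrate is then applied for 2 hr at room temperature.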

[7] = molecular target: Thyrotropin-releasing hormone receptor (Homo sapiens) (UniProt P34981); experiment: qHTS assay to identify small molecule antagonists of the thyrotropin-releasing hormone receptor (TRHR) signaling pathway (AID 1346877; active means well fitted inhibition curve with a large enough effect in the repeat runs, not every such curve was filed as active; further: potency means the concentration at half of the fitted maximal effect; on activity, negative = inhibition: series mostly up to about 51 µM)
Thyrotropin-releasing hormone receptor (Homo sapiens), sequence (P34981 whole entry, looked up): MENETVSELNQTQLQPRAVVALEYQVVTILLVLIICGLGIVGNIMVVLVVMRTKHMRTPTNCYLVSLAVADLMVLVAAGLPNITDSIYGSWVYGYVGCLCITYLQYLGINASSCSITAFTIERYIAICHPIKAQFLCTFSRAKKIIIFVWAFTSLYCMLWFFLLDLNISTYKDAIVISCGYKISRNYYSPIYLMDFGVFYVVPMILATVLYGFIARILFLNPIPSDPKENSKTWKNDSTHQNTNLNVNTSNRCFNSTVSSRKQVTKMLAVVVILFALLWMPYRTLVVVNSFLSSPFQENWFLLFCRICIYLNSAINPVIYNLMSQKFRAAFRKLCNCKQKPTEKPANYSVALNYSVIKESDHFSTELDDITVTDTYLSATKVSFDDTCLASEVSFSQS
Method in brief: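 Intracellular calcium fluorescence, read kinetically every second over 3 min, reports TRH-evoked signalling in HEK293 cells carrying TRHR. Test compounds were added 5 min ahead of a 1 nM TRH challenge.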

[8] = molecular target: Thyrotropin-releasing hormone receptor (Homo sapiens) (UniProt P34981); experiment: qHTS assay to identify small molecule agonists of the thyrotropin-releasing hormone receptor (TRHR) signaling pathway (AID 1346891; calls by dose curve; further: potency means the concentration at half of the fitted maximal effect;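 on activation: HEK293 cells expressing TRHR with calcium dye readout; series mostly up to about 58 µM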)
Method in brief: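 Compounds were tested as agonists at 15 concentrations, in triplicate, on TRHR-Hek293 cells; calcium-sensitive dye fluorescence was recorded for 3 min following addition.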

[9] = molecular target: Progesterone receptor (Homo sapiens) (UniProt P06401); experiment: qHTS assay to identify small molecule antagonists of the progesterone receptor (PR) signaling pathway (AID 1346795; active means well fitted inhibition curve with a large enough effect in the signal ratio in the repeat runs, not every such curve was filed as active; the % refers to the signal ratio; further: potency means the concentration at half of the fitted maximal effect)
Method in brief: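 Fluorescence intensity measured 2 hr after adding beta-lactamase FRET substrate to PR-UAS-bla HEK293T cells that had been co-treated 16 hr with compound and 1 nM R5020 (final concentration) in 2% charcoal-stripped FBS.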

[10] = qHTS assay to identify small molecule agonists of the progesterone receptor (PR) signaling pathway - cell viability counter screen (AID 1346799; calls by dose curve; further: nearly all actives have a fitted effect of over 45% in size; further: potency means the concentration at half of the fitted maximal effect)
Method in brief: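 In parallel with the beta-lactamase readout, cytotoxicity toward PR-UAS-bla HEK293T cells was measured by CellTiter-Glo luminescence following 16 hr compound incubation in 2% charcoal-stripped FBS medium.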

Structure (SMILES) | Potency [1] | Potency [2] | Potency [3] | Potency [4] | Potency [5] | outcome [6] | Potency [7] | Potency [8] | activity change, negative = inhibition [9] | Potency [10] | activation [6] | activity, negative = inhibition [7] | Potency [9]
C#C[C@]1(O)CC[C@H]2[C@@H]3CCc4cc(OC)ccc4[C@H]3CC[C@@]21C | inactive | 7.7 µM (active) | inactive | inactive | inactive | inactive | inactive | inactive | – | – | – | – | –
Cc1cc2nc3c(=O)[nH]c(=O)nc-3n(C[C@H](O)[C@H](O)[C@H](O)CO)c2cc1C | – | inactive | inactive | inactive | inactive | – | 33.5 µM (active) and 19.8 µM (active) | 10.9 µM (active) and 6.42 µM (active) and 6.57 µM (active) | -6.9% [at 18.9 µM] (inactive) | inactive | -2.99% [at 15.8 µM] (inactive) | -21.3% [at 10.5 µM] (inactive) | –
CC(=O)Oc1ccccc1C(=O)Nc1ncc([N+](=O)[O-])s1 | 24.8 µM (active) and 23.7 µM (active) | inactive | – | 14.1 µM (active) and 8.49 µM (active) | 11.2 µM (active) | – | inactive | inactive | – | – | – | – | –
COC(=O)CCC(=O)OC | inactive | inactive | inactive | inactive | inactive | inactive | inactive | inactive | – | inactive | – | – | –
O=C(/C=C/C=C/c1ccc2c(c1)OCO2)N1CCCCC1 | – | inactive | inactive | inactive | inactive | inactive | inactive | inactive | – | – | – | – | –
CC(C)(C)NC(=O)[C@H]1CC[C@H]2[C@@H]3CC[C@H]4NC(=O)C=C[C@]4(C)[C@H]3CC[C@]12C | inactive | inactive | inactive | inactive | inactive | inactive | inactive | inactive | – | inactive | – | – | –
CC(C)CC(C)(O)C#CC(C)(O)CC(C)C (stereo not drawn) | inactive | inactive | – | inactive | inactive | inactive | inactive | inactive | – | inactive | – | – | inactive
Cc1ccc(C(=O)c2cc(O)c(O)c([N+](=O)[O-])c2)cc1 | 27.3 µM (active) and 29.8 µM (active) | inactive | inactive | – | inactive | – | inactive | inactive | – | – | – | – | 23.7 µM (active)
CC(=O)O[C@]1(C(C)=O)CC[C@H]2[C@@H]3C=C(Cl)C4=CC(=O)[C@@H]5C[C@@H]5[C@]4(C)[C@H]3CC[C@@]21C | inactive | – | inactive | inactive | inactive | – | – | – | – | – | – | – | –
Nc1ccccc1N | 49.7 µM (active) | inactive | inactive | inactive | inactive | inactive | inactive | inactive | – | inactive | – | – | –
Cc1[nH]c(=O)c(C#N)cc1-c1ccncc1 | inactive | – | inactive | inactive | inactive | inactive | inactive | inactive | – | 2.73 µM (active) and inactive | – | – | –
CCCCc1oc2ccccc2c1C(=O)c1cc(I)c(OCCN(CC)CC)c(I)c1 | inactive | inactive | 24.5 µM (active) and 11.9 µM (active) | – | – | inactive | inactive | inactive | – | 19.5 µM (active) and 13.3 µM (active) | – | – | –
